Test results from the supplement of paper PMC10681739.

How the values were obtained:
ETS1 [1] = target: T1, ETS1 (UniProt P14921); assay: ETS1 binding intensity (PBM fluorescence), ETS1 alone (arbitrary fluorescence units); higher = stronger binding; settings: ETS1 concentration 1 nM; RUNX1 concentration 0 nM
T1 sequence: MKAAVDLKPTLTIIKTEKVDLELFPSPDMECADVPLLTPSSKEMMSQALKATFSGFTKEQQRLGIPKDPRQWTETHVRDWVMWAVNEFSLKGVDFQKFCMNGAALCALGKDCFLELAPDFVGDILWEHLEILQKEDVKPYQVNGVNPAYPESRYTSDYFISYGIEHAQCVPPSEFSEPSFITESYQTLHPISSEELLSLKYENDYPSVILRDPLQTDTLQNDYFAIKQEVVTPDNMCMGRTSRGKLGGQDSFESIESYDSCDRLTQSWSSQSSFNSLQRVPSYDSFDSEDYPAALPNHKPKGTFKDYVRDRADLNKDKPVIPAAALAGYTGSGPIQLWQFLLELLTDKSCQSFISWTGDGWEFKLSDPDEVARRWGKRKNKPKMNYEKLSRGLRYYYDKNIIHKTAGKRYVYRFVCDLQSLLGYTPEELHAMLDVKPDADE

RUNX1 [2] = target: RUNX1 (UniProt Q01196); assay: RUNX1 binding intensity (PBM fluorescence), RUNX1 alone (arbitrary fluorescence units); higher = stronger binding; settings: RUNX1 concentration 2 nM; ETS1 concentration 0 nM
Sequence of RUNX1 (Q01196 whole entry): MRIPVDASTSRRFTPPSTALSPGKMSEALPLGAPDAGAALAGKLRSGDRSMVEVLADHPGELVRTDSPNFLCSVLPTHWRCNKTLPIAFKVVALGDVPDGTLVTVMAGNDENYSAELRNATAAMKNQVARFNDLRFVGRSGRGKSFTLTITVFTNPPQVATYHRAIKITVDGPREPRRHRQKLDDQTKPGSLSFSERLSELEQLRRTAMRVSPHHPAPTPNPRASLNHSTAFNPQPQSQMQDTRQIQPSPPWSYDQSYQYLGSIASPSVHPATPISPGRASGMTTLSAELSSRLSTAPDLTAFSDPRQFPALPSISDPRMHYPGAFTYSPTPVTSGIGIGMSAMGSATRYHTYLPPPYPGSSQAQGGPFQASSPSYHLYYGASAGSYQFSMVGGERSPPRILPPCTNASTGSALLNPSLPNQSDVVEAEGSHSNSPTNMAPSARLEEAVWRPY
Protocol: (§1)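 Cooperative gcPBM on 36-bp genomic probes with neighbouring ETS1 and RUNX1 sites. Recombinant human RUNX1 (2 nM) was incubated alone or with ETS1 (25 nM) and detected with anti-RUNX1 antibody plus Alexa488 secondary. Values are medians over 4 replicate spots; the RUNX1+ETS1 data were normalised to the RUNX1-only data. The probes sit in constant array flanks that are not printed.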

ETS1 [3] = target: T1, ETS1; assay: ETS1 binding intensity (PBM fluorescence) in presence of RUNX1, normalised to ETS1-only experiment (arbitrary fluorescence units); higher = stronger binding; settings: ETS1 concentration 1 nM; RUNX1 concentration 25 nM
RUNX1 [4] = target: RUNX1 (UniProt Q01196); assay: RUNX1 binding intensity (PBM fluorescence) in presence of ETS1, normalised to RUNX1-only experiment (arbitrary fluorescence units); higher = stronger binding; settings: RUNX1 concentration 2 nM; ETS1 concentration 25 nM
Protocol: as §1
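Throughout, for RUNX1 binding intensity (PBM fluorescence) in presence of ETS1, normalised to RUNX1-only experiment: Full-length recombinant human ETS1 or RUNX1 bound to double-stranded 36-bp genomic probes on microarrays, detected by protein-specific primary antibody and Alexa488 secondary, spot fluorescence as median of four replicate spots.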
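Throughout, for RUNX1 binding intensity (PBM fluorescence), RUNX1 alone: Full-length recombinant human RUNX1 bound to double-stranded 36-bp genomic probes on a high-density microarray, scored as Alexa488 fluorescence per spot via anti-RUNX1 antibody, median of four replicate spots.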

Row | Sequence | ETS1 binding intensity (ETS1 [1]) | RUNX1 binding intensity (RUNX1 [2]) | ETS1 binding intensity (ETS1 [3]) | RUNX1 binding intensity (RUNX1 [4])
1 | GCCATGGCCACTTCCTGCTTGTAACCACAGCCCAGA | 4430 | 1210 | 13200 | 5520
2 | TGCCTTCTACTCCGGAACTCAGACCGCTGCCTTCTA | 759 | 1090 | 979 | 946
3 | CTGGGCTCGCCAGGCGGAAGTGGTTGGAGACTGCGT | 6330 | 668 | 9090 | 1510
4 | CTGGAGAGGATGTGGCCCCAGTGTGGTTCTGTAACT | 610 | 837 | 776 | 1170
5 | TCCCTCCTTCCGCTCTGGTTTTGTGGTTGCTTGCTG | 902 | 1490 | 1620 | 3330
6 | CCAGAATGCAGGAAGTGCTGTGGTTTGACTTTGTTT | 3550 | 831 | 9350 | 1970
7 | GAGGTGCCGGAAGCCAGTAGGTGGTTTTGGGTGCTA | 1530 | 695 | 2120 | 1180
8 | GCTGTGCCGGCAGGATGTGGTCTTTGGTTTCTGTTT | 5560 | 850 | 12300 | 3250
9 | TGCCACATCCTGCCCCTCCCCAGGTCTAACCACCAA | 696 | 1260 | 754 | 3360
10 | TTTATCATGAATGCAGGATGTGGGCAAACTCATGAC | 2860 | 814 | 5910 | 1140
11 | GTGACGGATATCCACCGGGCCCTGTGGTTTCCAACA | 394 | 822 | 1200 | 986
12 | CACCGCCGGAGTCCCGGATGTGGTTGCTAGGGCAGC | 5070 | 767 | 14900 | 3280
13 | GGTCCGGAAACGATTCTGGACCTGCGGGTATATCCA | 1050 | 776 | 1350 | 1070
14 | CCCGCCGGAAGGACGCGTCTGCGTCTCTGCGGCGAG | 680 | 688 | 1010 | 955
